Screening data deposited in PubChem BioAssay by SRMLSC.
A340 absorber = compound light absorbance at 340 nm, profiling panel, artefact control, biochemical, MLSMR library, data from PS, PMK, MK assays; AID 708, 2007; 65,000 tested, under 10 active; fold change at 10 µM; compound absorbance at 340 nm, fold over control;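 active = at 10 µM dose, initial 340 nm absorbance at least 2 fold that of control wells; inactive = change under 2 fold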;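 note: initial absorbance extrapolated from kinetic A340 decline of NADH oxidation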
NADH enzymes = inhibitors of PK/LDH coupling enzymes, profiling panel, artefact control, biochemical, MLSMR library; actives 0.02% (n = 65,000); coupled PK/LDH NADH assays, four targets; IC50, µM (highest dose often 10 µM), inactives show top-dose inhibition; AID 774, 2007;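 active = single-dose screening hits from any of four coupled enzyme assays that gave an IC50 when retested across doses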;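 note: the DPM-DC format reads NADH fluorescence rather than 340 nm absorbance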
Spn DPM-DC inh = S. pneumoniae DPM-DC inhibitors, primary screen, biochemical, PK/LDH-coupled NADH fluorescence; diphosphomevalonate decarboxylase (Streptococcus pneumoniae D39); purified DPM-DC; calls only at 10 µM; actives 0.49% (n = 65,000);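 active = the 320 compounds with the highest percent inhibition in the single-dose primary screen, excluding strongly autofluorescent ones, cut at about 32% in these data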;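 note: kinetic rate of NADH fluorescence loss reporting ADP formed by the decarboxylase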
Spn PMK inh = S. pneumoniae PMK inhibitors, primary screen, biochemical, mevalonate pathway, pilot trial included; AID 539, 2006; inhibition, % at 10 µM; actives 0.49% (n = 65,000); phosphomevalonate kinase (Streptococcus pneumoniae D39); purified PMK, PK/LDH-coupled NADH absorbance 340 nm;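 active = top-ranked compounds by inhibition in the single 10 µM screen, taking a fixed number of the strongest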;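 note: 0% = full reaction with DMSO carrier and 100% = background rate without enzyme reaction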
Fluor 339 460 = intrinsic fluorescence of library compounds, ex339/em460 – biochemical, MLSMR library, data from DPM-DC assay, artefact control, profiling panel. compound autofluorescence, ex339/em460 nm, NADH buffer; hits give high values; 1 = no-compound wells, NADH background. fluorescence fold increase at 10 µM. actives 5.5% (n = 65,000);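 active = at 10 µM, mean starting fluorescence two-fold or more over control wells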;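 note: signal is the first read of a kinetic run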
MK inhibit = S. pneumoniae MK inhibitors, primary screen, biochemical, PK/LDH-coupled NADH absorbance; purified MK, PK/LDH-coupled NADH absorbance 340 nm; inhibition, % at 10 µM; actives 0.48% (n = 65,000); AID 555, 2006;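 active = ranked among the strongest by inhibition in the single 10 µM screen, a fixed top-ranked set picked for dose follow-up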
* marks the source's active call; other numbers are inactive results; i = inactive; x = not tested or not shown; + = active, no number. Shown are actives, neighbours in structure and some others; about 6.8% of the full set was active somewhere.

SMILES	A340 absorber	NADH enzymes	Spn DPM-DC inh	Spn PMK inh	Fluor 339 460	MK inhibit
COc1ccc(Cl)cc1Nc1nc(N2CCCC2)nc(N2CCCC2)n1	1.02	8.0%	i	18.0	1.14	5.0
CCN(CC)S(=O)(=O)c1ccc2[nH]cc(C(=O)NCCN3CCCCCC3)c(=O)c2c1	1.06	8.0%	i	17.0	2.92*	0.0
COc1ccc(-c2nc3c(=O)n(C)c(=O)[nH]c3n2CCc2ccccc2)cc1	1.04	5.0%	x	2.0	3.85*	7.0
CC1=C(C(=O)OCC2CCCO2)C(c2ccncc2)C2=C(CCCC2=O)N1 (centres undefined)	1.05	18.0%	+	6.0	1.42	2.0
Cc1cc(C)c(C#N)c(SCC(=O)N2CCCCC2)n1	1.06	1.0%	i	0.0	1.12	0.0
COCCNc1oc(-c2ccc(F)cc2)nc1C#N	1.05	3.0%	x	5.0	2.36*	0.0
CCOC(=O)c1c(Nc2nc(C)c(C(=O)NC)s2)sc(C)c1C	1.15	30.0%	+	16.0	1.08	33.0
C=CCNc1nc(N2CCOCC2)c(C#N)c2c1CN(C)CC2	1.05	9.0%	i	4.0	1.3	11.0
Cc1cc(N2CCOCC2)nc2ccc(NC(=O)CCC(=O)N3CCC(C)CC3)cc12	1.02	7.0%	x	10.0	4.75*	4.0
COc1ccc(C(=O)COC(=O)CCn2nnc(-c3cccs3)n2)cc1	0.99	3.0%	i	3.0	1.04	8.0
O=C(NC1CCCC1)C(c1ccco1)N(Cc1ccccc1)C(=O)c1csnn1 (centres undefined)	0.99	3.0%	i	13.0	1.03	0.0
CC(C)(C)NC(=O)COC(=O)c1snc(C(=O)NC2CCCCC2)c1N	1.04	3.0%	x	10.0	2.08*	4.0
COC(=O)c1c(NC(=O)c2ccc(Br)s2)sc2c1CCC2	1.14	4.0%	i	1.0	1.72	7.0
O=c1[nH]c2cc3c(cc2cc1C(c1nnnn1CC1CCCO1)N1CCCC1)OCO3 (centres undefined)	1.09	11.0%	x	13.0	4.79*	9.0
COCCSc1nc2c(c(=O)[nH]c(=O)n2C)n1CCC(C)C	1.05	3.0%	i	2.0	1.08	5.0
O=C(O)c1cc(NCc2cccs2)ccc1N1CCOCC1	1.01	5.0%	i	4.0	2.39*	9.0
COc1ccc(NC(=O)c2cccc(Cn3cc(Br)cn3)c2)cn1	1.07	1.0%	i	0.0	1.1	3.0
O=C(CN1CCCC1)N1CCCc2c1c(=O)oc1ccc(OCc3ccccc3)cc21	1.06	12.0%	+	4.0	2.99*	0.0
O=C(Cc1cn2ccsc2n1)OCc1nc2ccccc2s1	1.01	9.0%	i	25.0*	1.02	1.0
Cc1nc2c(=O)n(C)c(=O)[nH]c2n1Cc1ccccc1	0.99	4.0%	i	9.0	1.4	0.0
CCOC(=O)COc1ccc2c(c1)C(=O)CC(C)(c1cccnc1)O2 (centres undefined)	1.05	7.0%	x	14.0	4.79*	0.0
N#Cc1ccc(-c2cccnc2)nc1SCC(=O)Nc1sc2c(c1C#N)CCC2	1.1	45.0%	i	47.0	1.14	62.0*
CC(=O)N1CCN(c2nc3cc4c(cc3nc2NS(=O)(=O)c2ccccc2)OCCO4)CC1	1.06	13.0%	i	27.0*	2.74*	3.0
O=C1C2CC=C(Cl)CC2C(=O)N1CN(Cc1ccco1)CN1C(=O)C2CC=C(Cl)CC2C1=O (centres undefined)	1.03	6.0%	i	7.0	1.17	10.0
COc1cccc(Oc2c(C)oc3c(CN4CCOCC4)c(O)ccc3c2=O)c1	1.06	11.0%	x	13.0	3.83*	8.0
Cc1ccc(OCc2nc(C#N)c(NCc3ccco3)o2)cc1	1.01	7.0%	i	16.0	1.1	5.0
